Data as given in PubChem BioAssay (NCI).
The panel holds about 79,000 compounds, 15% with a hit somewhere; the sample as a whole holds those more often. The source made the active and inactive calls. Rule as the data show it: active = growth inhibition above about 70%; inactive = the rest.

Assays:
[1] = NCI Yeast Anticancer Drug Screen. Data for the rad50 strain (AID 155);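 also: 0% = growth of vehicle-only cultures of the same strain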; conditions: S. cerevisiae rad50 strain growth inhibition, stronger effect = higher value
Summary of the method: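 Inhibition values express reduced yeast growth in compound-treated cultures relative to vehicle-treated controls.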

[2] = NCI Yeast Anticancer Drug Screen. Data for the mec2-1 strain (AID 157); conditions: S. cerevisiae mec2-1 strain, stronger effect = higher value
Summary of the method: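 Test agents were screened against the mec2-1 yeast strain, with defined DNA repair or cell cycle alteration. Growth was scored as inhibition against vehicle-only controls.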

[3] = NCI Yeast Anticancer Drug Screen. Data for the sgs1 mgt1 strain (AID 161);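 also: 0% = growth of cultures given vehicle only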; conditions: S. cerevisiae sgs1 mgt1 strain, stronger effect = higher value
Summary of the method: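 Test agents were incubated with a DNA-repair-mutant yeast strain. Growth was then read and compared against vehicle-treated controls.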

[4] = NCI Yeast Anticancer Drug Screen. Data for the cln2 rad14 strain (AID 165);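 also: 0% = growth equal to vehicle treated cultures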; conditions: S. cerevisiae cln2 rad14 strain, stronger effect = higher value
Summary of the method: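 Growth of compound-exposed yeast (cln2 rad14 genotype) measured and expressed as inhibition relative to vehicle.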

[5] = NCI Yeast Anticancer Drug Screen. Data for the bub3 strain (AID 167); conditions: S. cerevisiae bub3 mutant strain, stronger effect = higher value
Summary of the method: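 Steps: expose the mutant yeast strain to compound; grow alongside vehicle-treated cultures; measure growth; express inhibition against the vehicle cultures.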

[6] = NCI Yeast Anticancer Drug Screen. Data for the mlh1 rad18 strain (AID 175); conditions: S. cerevisiae mlh1 rad18 strain growth inhibition, stronger effect = higher value
Summary of the method: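 In this whole-cell yeast screen, a strain with altered DNA damage repair is challenged with compound, and its growth is measured against matched vehicle-treated controls.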

[7] = at 5.0 µM (retest, dose inferred, filed as 0.5)
[8] = at 50.0 µM (retest, dose inferred, filed as 5.0)

Measured: growth inhibition

CCCCCCCCCCCC[S+](C)CC(=O)[O-] (stereo unspecified)
inactive: [1]; [7] 20% | [1]; at 50.0 µM 23.2% | [2]; [7] 5% | [2]; at 50.0 µM 48.8% | [3]; [7] -2% | [3]; at 50.0 µM 39.5% | [4]; [7] 11% | [4]; [8] 64% | [5]; [7] 19% | [5]; at 50.0 µM 27.9% | [6]; [7] 10% | [6]; [8] 41%
active: [1]; [8] 74% | [2]; [8] 70% | [3]; [8] 78% | [4]; at 50.0 µM 72% | [5]; [8] 89% | [6]; at 50.0 µM 72.8%

CCOC(=O)C1=NN(c2ccccc2)C(=O)/C1=C\N1C(=O)/C(=C/c2cccc(O)c2)SC1=S
inactive: [1]; [7] -9% | [1]; [8] 11% | [1]; at 50.0 µM 6.8% | [2]; [7] -16% | [2]; [8] 17% | [2]; at 50.0 µM 1.9% | [3]; [7] -2% | [3]; [8] 9% | [3]; at 50.0 µM 3.45% | [4]; [7] -13% | [4]; [8] -13% | [4]; at 50.0 µM 60.5% | [5]; [7] 4% | [5]; [8] 12% | [5]; at 50.0 µM 3.45% | [6]; [7] 0% | [6]; [8] 10% | [6]; at 50.0 µM -4.9%

COC(=O)[C@]1(C)CCC[C@@]2(C)[C@@H]3C[C@@H]4[C@H]5C[C@@]3(CC[C@@H]21)C[C@@]45C
inactive: [1]; [7] 31% | [2]; [7] 28% | [3]; [7] 34% | [4]; [7] 31% | [5]; [7] 32% | [6]; [7] 37%
active: [1]; [8] 99% | [1]; at 50.0 µM 92.2% | [2]; [8] 99% | [2]; at 50.0 µM 93.5% | [3]; [8] 99% | [3]; at 50.0 µM 93.7% | [4]; [8] 99% | [4]; at 50.0 µM 92.3% | [5]; [8] 100% | [5]; at 50.0 µM 92.2% | [6]; [8] 99% | [6]; at 50.0 µM 86.8%

COc1cc([C@@H]2c3cc4c(cc3[C@H](OC3OC5COC(c6ccccc6)OC5C(O)C3O)[C@H]3COC(=O)[C@H]23)OCO4)cc(OC)c1OC (stereo partly specified)
inactive: [1]; [7] -4% | [2]; [7] -13% | [3]; [7] 18% | [4]; [7] 12% | [4]; [8] 56% | [4]; at 50.0 µM 63% | [5]; [7] 5% | [6]; [7] -4%
active: [1]; [8] 91% | [1]; at 50.0 µM 81.3% | [2]; [8] 77% | [2]; at 50.0 µM 81% | [3]; [8] 70% | [3]; at 50.0 µM 76.3% | [5]; [8] 82% | [5]; at 50.0 µM 77.5% | [6]; [8] 91% | [6]; at 50.0 µM 81%

O=[N+]([O-])c1ccc(N2CCN(Cc3ccccc3)CC2)c2c1no[n+]2[O-]
active: [1]; [8] 97% | [1]; at 50.0 µM 90.1% | [2]; [8] 98% | [2]; at 50.0 µM 93.1% | [3]; [8] 92% | [3]; at 50.0 µM 89.5% | [4]; at 50.0 µM 72.5% | [5]; [8] 78% | [5]; at 50.0 µM 90% | [6]; [8] 97% | [6]; at 50.0 µM 88.3%
inactive: [1]; [7] 50% | [2]; [7] 18% | [3]; [7] 34% | [4]; [7] 4% | [4]; [8] 22% | [5]; [7] 11% | [6]; [7] 39%

Nc1ccc(C(=O)/C=C/c2ccccc2)cc1
inactive: [1]; [7] 6% | [1]; [8] 57% | [1]; at 50.0 µM 67.8% | [2]; [7] 12% | [2]; [8] 58% | [3]; [7] 11% | [4]; [7] 4% | [4]; [8] 21% | [4]; at 50.0 µM 8.95% | [5]; [7] 5% | [6]; [7] 4% | [6]; [8] 53%
active: [2]; at 50.0 µM 85.3% | [3]; [8] 75% | [3]; at 50.0 µM 78.1% | [5]; [8] 81% | [5]; at 50.0 µM 94.5% | [6]; at 50.0 µM 96.3%

COC(=O)c1ccc(=O)c2nc3/c(=C/O)c(O)cc(=O)c3[nH]c12
active: [1]; [7] 98% | [1]; [8] 92% | [1]; at 50.0 µM 90% | [2]; [7] 99% | [2]; [8] 94% | [2]; at 50.0 µM 92.1% | [3]; [7] 99% | [3]; [8] 97% | [3]; at 50.0 µM 91.2% | [4]; [7] 96% | [4]; [8] 96% | [4]; at 50.0 µM 89.3% | [5]; [7] 99% | [5]; [8] 96% | [5]; at 50.0 µM 89.5% | [6]; [7] 99% | [6]; [8] 95%
inactive: [6]; at 50.0 µM 39.5%
